Source: PubChem BioAssay AID651791 (National Center for Advancing Translational Sciences (NCATS), 2012)
Records with an inconclusive call do not appear. The source made the active and inactive calls. Calls come from the whole dose curve; as a rule, active = well fitted inhibition curve with a large enough effect; inconclusive = small, poorly fitted or top-dose-only effect; inactive = no such curve, though single readings can be large or run the other way.

test: InCell qHTS Assay for Inhibitors of the mTORC1 Signaling Pathway in MEF (Tsc2-/-, p53-/-) Cells: Hit Validation; conditions: phospho-rpS6 immunofluorescence, 24 h; activity change, negative = inhibition: at 38.3 µM (top of the series); note: nearly all actives have a fitted effect of over 75% in size
Description: The mammalian target of rapamycin (mTOR) is an intracellular serine/threonine kinase Aberrant regulation of mTOR signaling plays a causative role in a number of human diseases, including cancer, benign tumors such as lymphangioleiomyomatosis (LAM) and Tuberous Sclerosis Complex (TSC), and metabolic diseases such as diabetes and obesity. This project aims to identify inhibitors of ribosomal protein S6 (rpS6) phosphorylation. The phosphorylation of rpS6 is a key event downstream of mTOR activation. The assay uses a phospho-specific antibody of phospho-rpS6 to detect inhibitors of mTOR activation. Mutations in the Tsc1 and Tsc2 genes are the underlying genetic lesions responsible for TSC, causing constitutive activation of the mTORC1 pathway and leading to profound effects on cell metabolism. Aberrant metabolism in cancer has recently received significant attention as a target to develop therapeutic agents in the treatment of cancer.1 As Tsc2-/- cells have lost the ability to respond to energy and growth factor deprivation, these cells are unable to properly down regulate cellular biosynthetic processes in response to metabolic stress, and are thus extremely sensitive to glucose deprivation-induced death.2 A central goal of this project is to explore the unique cell survival and metabolic properties of cells with Tsc1 or Tsc2 by screening for compounds that selectively target the Tsc2-/- MEFs by screening both Tsc2-/- and WT MEF cell lines. We hope to better understand these aspects of TSC physiology in order to exploit them for therapeutic benefit. NIH Molecular Libraries Probe Production Centers Network [MLPCN] NIH Chemical Genomics Center [NCGC] MLPCN Grant: NS059428 Assay Submitter (PI): Blenis, John; Harvard University
For quantitative high throughput analysis of mTORC1 signaling, we developed a cell-based assay for immuno-fluorescence based detection of rpS6 phosphorylation on the Acumen Explorer that will be used a platform for the primary small molecule screen. Mouse embryonic fibroblasts (MEFs) are cultured in 1536-well plates using DMEM + 10% FBS. Twenty-four hrs after plating, test compounds (solubilized in DMSO) are delivered and incubated with the cells for 24 hrs at 37 degree Celsius. Following the incubation, media with compound is aspirated and the cells are fixed in 4% paraformaldehyde (PFA) containing PBS + 0.2% TX-100. Next, PFA is aspirated, cells are washed two times with PBS plus 0.2% TX-100 and the cells are blocked for 1 hr at room temperature (blocking buffer: LiCOR Blocking Buffer plus 0.2% TX-100). This is followed by aspiration and staining with Alexa-488 conjugated-phospho-rpS6 Ser235/236 antibody for 2 hours at room temperature (Cell Signaling Technology # 4803, 1:50 dilution in blocking buffer). Cells are washed two times with PBS plus 0.2% TX-100, and stained with 10 uM propidium iodide (PI) for 20-25 minutes for cell number measurement (1:500 dilution of Hoescht staining is also added for IN Cell imaging). The plates are scanned on the Acumen Explorer laser scanning instrument (TTP Labtech) using the 488nm laser for simultaneous excitation of the Alexa-488 and PI. The fluorescence emission from the Alexa-488 conjugated rpS6 phospho-235/236 antibody staining is selected using a […] band pass filter. Fluorescence emission from the PI stain is selected using a 575-640 nm band pass filter. The normalized phospho-S6 staining is calculated as the ratio of the integrated Alexa 488 intensity divided by the integrated PI intensity for the single concentration rapamycin control (7.5 nM) and DMSO columns. […] Inhibition of the pathway is defined based on the normalized phospho-S6 intensity in rapamycin treated cells. […]
Potency is the fitted concentration of half-maximal effect.

Activity change, negative = inhibition, -100%:
COc1cc(C2CC(=O)Nc3cc4c(cc32)OCCO4)cc(Br)c1OC (stereo not given), CCOC(=O)N1CCN(Cc2nc3cc(NC(=O)CC)ccc3n2C(C)C)CC1, Cc1ccc(NC(=O)CSc2ccc(-c3ccccn3)nn2)cc1F, CCN(Cc1nc(-c2ccc(OC)cc2)oc1C)S(=O)(=O)c1ccc(Cl)cc1, CCCn1c2ccc(C)cc2c2nnc(SCCN3CCCCC3)nc21, Cc1ccc(NC(=O)CSc2nc(=O)cc(N)n2CCc2ccccc2)cc1, Cc1ccc(O)c(C(CC(=O)NCC2(c3ccccc3)CCCC2)c2ccccc2)c1 (stereo not given), CC(C)OCCCn1c(=O)c2ccccc2n2c(-c3ccc(F)cc3)nnc12, COc1cc(Cl)c(C)cc1NC(=O)C1CCN(c2nc3ccccc3n3cccc23)CC1, C=C(C)CSc1nc(-c2ccccc2)cc(-c2ccc(OC)cc2)c1C#N, Cc1ccc(NC(=O)CSc2nc(-c3ccco3)cc(C(F)(F)F)n2)cc1C, Cc1ccc(CN2C(=O)c3ccccc3Sc3ccc(C(=O)NCCCN4CCOCC4)cc32)cc1, COc1ccc(S(=O)(=O)NCCc2csc3nc(-c4ccc(Cl)cc4)nn23)cc1C, CCc1nn(CC(=O)NCc2ccccc2Cl)c(=O)c2cccn12, COc1cccc(-c2nc(SCC(=O)NCC3CCCO3)c(-c3ccc(F)cc3)[nH]2)c1 (stereo not given), CC(=O)N1CCCc2cc(S(=O)(=O)N(Cc3ccccc3)C(C)C)ccc21, O=C(CN(CCc1ccccc1)S(=O)(=O)c1ccccc1)NCc1ccc(Cl)cc1, COc1cc2nc(Nc3ccc(C)c(C)c3)nc(N)c2cc1OC, Cc1oc(-c2ccccc2F)nc1Cn1c(SCc2cccc(Cl)c2)nc2ccncc21, COc1cccc(C(=O)Nc2ccc(-c3cc(C(F)(F)F)nn3-c3ccccc3)cc2)c1, CCc1ccc(NC(=O)CSc2nccn2C2CCCC2)cc1, COc1ccccc1C(=O)Nc1ccc(-c2cc(C(F)(F)F)nn2-c2ccccc2)cc1, COc1cc(C(=O)NC(c2ccccc2Cl)c2cc(Cl)c3cccnc3c2O)cc(OC)c1OC (stereo not given), O=C(c1ccc(CS(=O)c2ccccc2Cl)o1)N1CCN(c2cccc(Cl)c2)CC1 (stereo not given), COCCCNc1ncnc2c1cnn2-c1ccc(F)cc1, CCOC(=O)c1c(C)n(-c2ccccc2)c2ccc(OC(=O)c3ccccc3)cc12, Cc1cccc(N(CC(=O)NCCSc2ccc(Cl)cc2)S(=O)(=O)c2ccccc2)c1C, CCOC(=O)c1ccc(N2C(=O)c3n[nH]c(C)c3C2c2cccc(Br)c2)cc1 (stereo not given), Cc1ccc(NC(=O)COc2ccc(-c3nn(C)c(=O)c4ccccc34)cc2)c(C)c1

Activity change, negative = inhibition, -7.96%:
COc1ccc(-c2ccc(CCC(=O)O)n2-c2ccccc2O)cc1

Activity change, negative = inhibition, -12.1%:
CCc1ccc(S(=O)(=O)N(C(=O)Oc2ccccc2)c2ccc3oc(C)c(C(=O)OC)c3c2)cc1

Activity change, negative = inhibition, -14.6%:
CCOc1cccc(C2CC(=O)Nc3cc4c(cc32)OCCO4)c1 (stereo not given)

Activity change, negative = inhibition, -17.8%:
Cc1ccc(Nc2nc(C(N)=O)c(NC(=O)c3ccccc3Br)s2)cc1

Activity change, negative = inhibition, -17.3%:
Cc1cccc(N2CCN(C(=O)c3ccc(CS(=O)c4cccc(Cl)c4)o3)CC2)c1C (stereo not given)

Potency, active:
CCC(=O)C1=C(c2ccc(Cl)cc2)N(C(=O)CC)n2c(C)nnc2S1 2.61 µM, CN(c1ccccc1)S(=O)(=O)c1ccc(NC(=O)c2nc(S(C)(=O)=O)ncc2Cl)cc1 2.07 µM, CC(C)CCNC(=O)C(=O)Nc1c2c(nn1-c1ccc(Cl)cc1)CSC2 18.5 µM, COC(=O)c1ccccc1NC(=O)c1nc(S(=O)(=O)Cc2cccc(C)c2)ncc1Cl 3.69 µM, COc1cc(OC)c(NC(=O)Nc2ccc3c(c2)N(C)C(=O)c2ccccc2S3)cc1Cl 13.1 µM, Cc1cccc(-n2nnnc2S(C)(=O)=O)c1 3.29 µM
